HT1080 IDH1KD tx: qHTS for induction of synthetic lethality in tumor cells producing 2HG: qHTS for the HT-1080-IDH1KD cell line; AID 686971, 2013; hit rate 2% among 360,000; HT-1080 IDH1 knockdown viability, ATP luminescence, 48 h; Potency, µM (titrated, usually from 46.1 µM), without a hit: at the highest dose activity, negative = toxicity, usual class: cytotoxic;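 also: 0% = DMSO wells and -100% = cell-free medium wells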
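HT-1080-IDH1KD cells (IDH1 knocked down), 750/well in RPMI with 5% FBS, treated with compound 48 h at 37 degrees C. Viability by CellTiter-Glo luminescence, normalised to DMSO and no-cell wells; concentration-response curves classed.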
DT40 TDP1 CPT: qHTS for Inhibitors of human tyrosyl-DNA phosphodiesterase 1 (TDP1): qHTS in cells in presence of CPT. chicken DT40 Tdp1-/-;hTDP1 cells + 20 nM CPT, ATP luminescence, 48 h. Potency, µM (top dose mostly 46.2 µM), for the others: at the highest dose activity change, negative = growth inhibition, hits mostly inhibitors. AID 686979, 2013. hit rate 12% among 420,000; also: nearly all actives have a fitted effect of over 55% in size
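Chicken DT40 Tdp1-/- cells stably complemented with human TDP1 were seeded at 400 cells/well in medium containing 20 nM camptothecin, exposed to pin-transferred compounds, and grown at 37 °C for at least 48 hr. Viability was read as ATP luminescence.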
DT40 TDP1 no CPT: qHTS for Inhibitors of human tyrosyl-DNA phosphodiesterase 1 (TDP1): qHTS in cells in absence of CPT; DT40 Tdp1-/- hTDP1 cells, no CPT, ATP luminescence, 48 h; Potency, µM (top dose mostly 46.2 µM), inactives show top-dose activity change, negative = growth inhibition, usual class: inhibitors; hit rate 15% among 420,000; AID 686978, 2013; also: nearly all actives have a fitted effect of over 55% in size
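Chicken DT40 Tdp1-/- cells stably complemented with human TDP1 were seeded at 400 cells/well with DMSO in place of 20 nM camptothecin. After compound pinning, cells grew at least 48 hr at 37 °C; viability read by CellTiter-Glo luminescence.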
HT1080-NT tox: qHTS for induction of synthetic lethality in tumor cells producing 2HG: qHTS for the HT-1080-NT fibrosarcoma cell line. HT-1080-NT fibrosarcoma viability, CellTiter-Glo ATP luminescence, 48 h. Potency, µM (titrated, usually from 46.1 µM), for inactives: at the highest dose activity, negative = less viability, usual class: cytotoxic. hit rate 1.6% among 360,000. AID 686970, 2013;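 also: NT is the 2HG producing partner of a matched IDH1 knockdown line; 0% = DMSO-treated cells and -100% = media-only wells without cells; nearly all actives have a fitted effect of over 55% in size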
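Viability by CellTiter-Glo luminescence after 48 h compound exposure at 37C of HT-1080-NT cells (750/well, RPMI, 5% FBS). % activity scaled between DMSO wells and medium-only wells, then curve-fitted and categorized by curve class.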
KB-V1 MDR tox: qHTS assay for MDR1-selective chemotherapeutics: Primary screen using the drug-selected MDR subline cells KB-V1 | KB-V1 MDR cells viability, CellTiter-Glo, 72 h | Potency, µM (doses to about 46.1 µM), hits mostly cytotoxic | hit rate 3.4% among 400,000 | AID 1347076, 2019; also: nearly all actives have a fitted effect of over 60% in size
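Cells of the MDR subline KB-V1 are plated, dosed with compound at multiple concentrations, and incubated 72 h at 37 degrees C; CellTiter-Glo is then added and luminescence read after 10 min.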
KB-3-1 tox: qHTS assay for MDR1-selective chemotherapeutics: Primary screen using the parental adenocarcinoma cell KB-3-1 | AID 1347075, 2019 | hit rate 1.4% among 400,000 | Potency, µM (highest dose often 46.1 µM), actives largely listed as cytotoxic | KB-3-1 viability, CellTiter-Glo ATP luminescence, 72 h; also: nearly all actives have a fitted effect of over 60% in size
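Using CellTiter-Glo luminescence, growth of non-resistant KB-3-1 adenocarcinoma cells is assessed 72 h after pin-tool compound addition at 37 °C. Normalized responses across the concentration series yield fitted curves.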
* = called active by the depositor; i = inactive; ? = inconclusive; . = no result given; [ ] = dose if it differs, or a comment. Only some compounds are listed: those with a hit (about 19% of all), similar ones and a draw of the others. Calls follow the shape of the dose curve; as a rule, active = well fitted curve in the direction sought with a large enough effect; inconclusive = small, poorly fitted or top-dose-only effect, or another doubt; inactive = no such curve, though single readings can be large; an effect the other way counts as inactive or inconclusive. Unless noted, % is scaled to controls: 0 for no effect and ±100 for the full control effect; potency is read from the fitted curve at half-maximal effect.

SMILES	HT1080 IDH1KD tx	DT40 TDP1 CPT	DT40 TDP1 no CPT	HT1080-NT tox	KB-V1 MDR tox	KB-3-1 tox
CCOC(=O)N1CCN(C(=O)CSCC(=O)Nc2nc(-c3ccc(C)cc3)cs2)CC1	-3%	16µM*	12µM*	8%	?	i
COc1ccccc1Nc1nnc(SCC2CCCCO2)s1 (configuration not stated)	15µM*	6.5µM*	?	16µM*	9.2µM*	16µM*
COC(=O)c1sccc1S(=O)(=O)N1CCN(c2ccc(C(C)=O)cc2)CC1	.	-26%	-28%	.	i	i
Cc1ccc(S(=O)(=O)NCC(=O)OCC(=O)NCc2cccs2)cc1	0%	-1%	-11%	2%	i	i
Cc1nc(NCCN2CCOCC2)c2nnn(Cc3c(F)cccc3Cl)c2n1	-2%	-19%	-16%	3%	18µM*	i
CC1CC1C(=O)N1CCN(S(=O)(=O)c2cccc(F)c2)CC1 (configuration not stated)	2%	-6%	2%	2%	i	i
Cc1ccccc1Cn1c(-c2cccs2)nc2ccccc21	.	?	16µM*	.	i	i
COc1ccccc1C(=O)Nn1c(C2CCC2)nc2ccccc2c1=O	?	13µM*	?	-6%	?	i
COc1ccc(NC(=O)COC(=O)c2cccc(S(=O)(=O)N(C)C)c2)cc1	11%	2%	10%	20%	?	i
Cc1ccc([N+](=O)[O-])c2c1C(N1CCCC1)C(C)(C)O2 (configuration not stated)	7%	?	?	-1%	i	i
COc1ccc(C(CCNCc2ccc(N(C)C)cc2)c2ccccc2OC)cc1 (configuration not stated)	29µM*	18µM*	15µM*	?	?	i
CCOc1cc(-c2nc(-c3ccccc3)c(-c3cc([N+](=O)[O-])ccc3C)[nH]2)ccc1O	-27%	?	23µM*	-24%	18µM*	i
COc1cc(NS(=O)(=O)c2ccc(N/C=C(\C#N)c3nc4cc(Cl)ccc4o3)cc2)nc(OC)n1	?	9.2µM*	15µM*	?	i	?
COc1cccc(-c2cncnc2NC2CCNCC2)c1	.	3%	-4%	.	.	.
O=C1c2ccccc2NC(c2ccc(OCc3ccccc3)c(OCc3ccccc3)c2)N1Cc1ccco1 (configuration not stated)	.	11µM*	13µM*	.	i	i
Cc1ccc(-c2csc(C(O)(c3ccccc3)C(F)(F)F)n2)cc1C (configuration not stated)	?	?	16µM*	26µM*	i	i
Nc1nc2ccccc2n1C(=O)c1ccccc1	?	?	18µM*	?	?	i
Cc1ccc(OCCn2nnc3sc4c(c3c2=O)CCC(C)C4)cc1 (configuration not stated)	.	-1%	-10%	.	i	i
Cc1sc2ncnc(Sc3ccccc3C(=O)Nc3ccc(Br)cc3)c2c1C	-6%	23µM*	16µM*	-5%	?	i
CCc1ccc(-c2cc(C)no2)cc1S(=O)(=O)N1CCN(c2ccccc2OC)CC1	-3%	?	?	-13%	?	?
Cc1ccc(-c2cn3c(n2)sc2cc(C(=O)NC4CCCCC4)ccc23)cc1	.	4.1µM*	4.6µM*	.	.	.
CCc1ccccc1N1CC(c2nc3ccccc3n2CCOc2ccc(Cl)c(C)c2)CC1=O (configuration not stated)	.	10µM*	21µM*	.	i	?
CCOC(=O)c1ccccc1NC(=O)CN(c1cc(C(F)(F)F)ccc1Cl)S(C)(=O)=O	.	?	?	.	i	i

Screens deposited in PubChem by National Center for Advancing Translational Sciences (NCATS).
